test system: THRa homodimer (NR concentration 90 nM); test: PBM binding z-score (relative to random genomic background probes); higher = stronger binding; sequences stand for … in GC…GCGATTGACAGCGTAGAATGAAGG
Outline: (§1)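 Ligand-free nuclear receptor dimers were bound for 1 h to custom Agilent 4×180K protein-binding microarrays. Detection used antibodies against each partner (one per run). Binding z-scores rest on regression-normalized fluorescence, with random background probes as the reference.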

Sequence | PBM binding z-score
GTACAAAGGTGAATAGGTCGTTGATGAGTAGGCG | -0.0459
CGGCCAAGGTCAGAGAGGTCAGTGAATGCCGAGT | 2.42
TCTCGGAGGACACGAAGGTCAGAGCCTTCCAGAG | 0.555
CCAGACAGGTGAAAGGTAACTCAGTCTGGTACGC | -0.156
ATATGAAGGTTAGCTGGGGTCATTCAGACTAGGC | 3.38
CCAGACAGGTGAGAAGGTACCTCAGCCTCGATTA | 0.0556
GTACCAAGGTGAATAGCTCGTTGATGAGTAGGCG | 0.236
AGACCAAGGTGATCGTGAGGTCGTTGATACTAAC | 2.04
TCTTGTAGGTCAACAGGAGGTTAAGAAAGATCGA | 0.603
CGTCCAAGGTCAAAGGTCTGTGAAGAGATGACGG | 2.11
GCTATTAGTTTAAAGGGCAACCGAATGATTCTCG | 0.375
ATCTCTAGGTAAAGTTCCGTGAAAGATCGATAGA | 0.224
GTACCAAGGTGAATAGGTCGTTCATGAGTAGGCG | 0.565
CAAACTCGGTCACCGGAAGGTCAAAGTCCGCATG | 1.59
GCTGCTAGGTCAGGTCGGTCAGCTAACGGGTACG | 0.932
TCGAGTAGGTTACCAACGGGGCATTCAGCTTTCT | -0.794
CCTCGGAGGACACAAGGTCAGAGCTGTCCGCTTT | 1.57
CCTTACGGGTCACTCCAGGTTATAGCTTCGGAGT | 0.616
ATCTCTAGGTAAAGATTGTTCAGTGAATGCAAAT | 0.375
CGAGACAGGTGAGAAGGTAACTCAGCCTCGATTA | -0.411

Sequence | PBM binding z-score
ATCTCTAGGTAAAGATAGTTCCGTGAATGCAAAT | 0.233
GCAGACAGGTGAAACGCAGTTAACTCAGGGTGGC | -0.813
CGTCCAAGGTCAAAGCTCAGTGAAGAGATGACGG | 2.02
CCTACTGGGCCATCAGGTCTTTGATATCAACGTT | 0.437
CGTACTGGGCCAAGGTCATTGATCAGTCAAAGCA | 2.56
AGAATGAGGTTACCAAAGATCATGGAAACGCTTG | 0.729
ATCTCTAGGTAGCCAAGTTCAGTGAATGCCGAAC | 0.337
ATATGTAGGTTAAGGGTCATTCACGTTGGTTCGC | 1.12
TCTGCTAGGTCAACGATGGTCAGCTGATCTGCTA | 0.473
ACTATTACTTGACTTAGGGCAACCGATACGACGC | 1.1
CAAACTATGTCACGAAAGGTCAAAGTCGAATGAC | 1.4
CCGACTGGGGCAAAGGTTAACATACTCAGTACGA | -0.145
TCTTGTAGATCAATAGAGGTTAAGAGAGTGCGCT | -0.485
TAGCCTAGGTCAGATCGGGCCAGCATACGCTATA | 0.0653
TCTTGTAGATCAAGCAGGTTAAGAGAGCCTGAGT | -0.531
AGATTGAGGTTATTAAGATCAGGGAATTGCGGTC | 0.869
ACTATTAGTTGTCTTAGGGCAACCGATACGACGC | 0.603
ATATGTAGGTTAGCTGGGGTCATTAAGACTAGGC | 3
TCTTGTAGATCAGCTGGTTAAGAAAGCTGGCCAA | -1.3
TGTCAAAGTTCAAAGGTAACGCAAGTATCCACAC | 0.0532

test system: VDR homodimer (NR concentration 270 nM); test: as above
Outline: as §1

Sequence | PBM binding z-score
GTACAAAGGTGAATAGGTCGTTGATGAGTAGGCG | 0.65
CGGCCAAGGTCAGAGAGGTCAGTGAATGCCGAGT | 5.9
TCTCGGAGGACACGAAGGTCAGAGCCTTCCAGAG | 1.24
CCAGACAGGTGAAAGGTAACTCAGTCTGGTACGC | -0.251
ATATGAAGGTTAGCTGGGGTCATTCAGACTAGGC | 5.65
CCAGACAGGTGAGAAGGTACCTCAGCCTCGATTA | -0.352
GTACCAAGGTGAATAGCTCGTTGATGAGTAGGCG | -0.63
AGACCAAGGTGATCGTGAGGTCGTTGATACTAAC | 2.56
TCTTGTAGGTCAACAGGAGGTTAAGAAAGATCGA | 0.658
CGTCCAAGGTCAAAGGTCTGTGAAGAGATGACGG | 3.09
GCTATTAGTTTAAAGGGCAACCGAATGATTCTCG | 0.916
ATCTCTAGGTAAAGTTCCGTGAAAGATCGATAGA | 0.431
GTACCAAGGTGAATAGGTCGTTCATGAGTAGGCG | 0.67
CAAACTCGGTCACCGGAAGGTCAAAGTCCGCATG | 2.65
GCTGCTAGGTCAGGTCGGTCAGCTAACGGGTACG | 0.733
TCGAGTAGGTTACCAACGGGGCATTCAGCTTTCT | -0.578
CCTCGGAGGACACAAGGTCAGAGCTGTCCGCTTT | 0.992
CCTTACGGGTCACTCCAGGTTATAGCTTCGGAGT | 1.61
ATCTCTAGGTAAAGATTGTTCAGTGAATGCAAAT | 0.0196
CGAGACAGGTGAGAAGGTAACTCAGCCTCGATTA | -0.621

Sequence | PBM binding z-score
ATCTCTAGGTAAAGATAGTTCCGTGAATGCAAAT | 0.309
GCAGACAGGTGAAACGCAGTTAACTCAGGGTGGC | -0.764
CGTCCAAGGTCAAAGCTCAGTGAAGAGATGACGG | 2.15
CCTACTGGGCCATCAGGTCTTTGATATCAACGTT | -0.123
CGTACTGGGCCAAGGTCATTGATCAGTCAAAGCA | 3.55
AGAATGAGGTTACCAAAGATCATGGAAACGCTTG | 0.455
ATCTCTAGGTAGCCAAGTTCAGTGAATGCCGAAC | 2.15
ATATGTAGGTTAAGGGTCATTCACGTTGGTTCGC | 4.09
TCTGCTAGGTCAACGATGGTCAGCTGATCTGCTA | -0.511
ACTATTACTTGACTTAGGGCAACCGATACGACGC | 0.484
CAAACTATGTCACGAAAGGTCAAAGTCGAATGAC | 2.8
CCGACTGGGGCAAAGGTTAACATACTCAGTACGA | 0.335
TCTTGTAGATCAATAGAGGTTAAGAGAGTGCGCT | 0.473
TAGCCTAGGTCAGATCGGGCCAGCATACGCTATA | -0.746
TCTTGTAGATCAAGCAGGTTAAGAGAGCCTGAGT | -0.291
AGATTGAGGTTATTAAGATCAGGGAATTGCGGTC | 1.49
ACTATTAGTTGTCTTAGGGCAACCGATACGACGC | 0.0368
ATATGTAGGTTAGCTGGGGTCATTAAGACTAGGC | 4.98
TCTTGTAGATCAGCTGGTTAAGAAAGCTGGCCAA | -0.694
TGTCAAAGTTCAAAGGTAACGCAAGTATCCACAC | 4.37
